Assay outcomes deposited in PubChem by National Center for Advancing Translational Sciences (NCATS).
A selection: hits, their analogues and other compounds. The true share with any hit is near 2.4%.
D2 PAM-1: human D2 receptor positive allosteric modulation | potentiation, % (concentration not given with the values) | 0.23% of 360,000 active | AID 624464 | P14416 | DiscoveRx D2 beta-arrestin cells, luminescence, 90 min; 100% = 57 uM dopamine signal; in the data active = potentiation above about 50%; inconclusive = mostly about 30% to 49%
Target sequence (P14416 whole entry, looked up): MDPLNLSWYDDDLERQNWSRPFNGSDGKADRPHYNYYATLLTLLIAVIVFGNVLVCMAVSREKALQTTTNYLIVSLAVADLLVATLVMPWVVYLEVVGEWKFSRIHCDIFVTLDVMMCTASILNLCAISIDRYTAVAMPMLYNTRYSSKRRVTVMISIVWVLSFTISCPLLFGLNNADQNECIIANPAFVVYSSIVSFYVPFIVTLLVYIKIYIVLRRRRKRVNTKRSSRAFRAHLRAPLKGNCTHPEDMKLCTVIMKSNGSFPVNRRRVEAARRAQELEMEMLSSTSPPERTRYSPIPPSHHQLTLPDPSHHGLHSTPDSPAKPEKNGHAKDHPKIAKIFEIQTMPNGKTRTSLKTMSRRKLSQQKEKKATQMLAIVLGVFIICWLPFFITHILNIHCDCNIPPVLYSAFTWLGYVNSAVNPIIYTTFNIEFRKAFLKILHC
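D2 cells co-treated with compound plus 50 nM dopamine (EC20) for 90 min at 37 deg C to detect potentiation. Beta-arrestin recruitment was read as enzyme-fragment luminescence after 1 h at ambient temperature. Full response was set by 57 uM dopamine.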
D2 antag: antagonists of human D2 dopamine receptor. P14416. HEK293 TREx D2 cells, calcium flux, dopamine EC80. inhibition, % at 10 µM. AID 485344. 2% of 340,000 active; in the data active = inhibition above about 30%; inactive = below that, where a call was filed
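Compounds are added to dye-loaded, induced HEK293 T-REx cells coupled to calcium release via D2; after a 3 min kinetic read an EC80 dopamine stimulus is given and fluorescence is recorded for 3 more min.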
D2 PAM-2: D2 dopamine receptor (human) potentiation; HEK293 T-REx D2, calcium flux, EC20 dopamine potentiation; AID 485347; potentiation, % at 10 µM; 0.34% of 340,000 active;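 active = potentiation over 3 SD above the plate norm, cut at about 30% in these data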
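Primary screen. Calcium kinetics in induced HEK293 T-REx D2 cells: compound pre-addition 180 s, EC20 dopamine, 180 s more.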
D2 ag-1: D2 dopamine receptor (human) agonism; HEK293 T-REx D2 cells, calcium flux agonist mode; AID 485358; P14416; 0.53% of 340,000 active; activation, % at 2 µM;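 active = activation over 3 SD above normal in the single-dose calcium agonist read, cut at about 30% in these data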
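HEK293 Trex D2 cells, tetracycline-induced, o/n 30 C 5% CO2; no-wash Ca dye, RT 30–90 min; 10-cycle baseline, 23 nl cpd added, kinetic Ca read 180 s; agonist hits = positive Ca response.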
D2 ag-2: activates the human D2 dopamine receptor. activation, % (concentration not given with the values). AID 624465. 0.084% of 360,000 active. P14416. DiscoveRx PathHunter D2 beta-arrestin, luminescence, 90 min; 100% = 57 uM dopamine signal; in the data active = activation above about 40%; inconclusive = between about 15% and that limit
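DiscoveRx PathHunter D2 beta-arrestin cells (2,100/well) attached overnight, then compound-stimulated 90 min at 37 C in HBSS/10 mM HEPES/0.1% Tween-20 buffer; beta-galactosidase complementation read by luminescence after 1 h at ambient temperature. Dopamine 57 uM final (EC100) as control.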
Hits are given with their value; – = inactive; ? = inconclusive; · = not tested or not shown.

SMILES | D2 PAM-1 | D2 antag | D2 PAM-2 | D2 ag-1 | D2 ag-2
O=C(CSC1=NS(=O)(=O)c2cc(F)ccc2N1)NCCc1ccccc1 | – | – | – | 36 | –
CCCN1CCN(CC2=C(C(=O)OCC)C(c3cccc(OC)c3OC)NC(=O)N2)CC1 (configuration not stated) | · | · | – | – | ·
Cc1ccc(NC(=O)CN(C)C(=O)COc2cc(F)ccc2[N+](=O)[O-])cc1 | – | 61.9 | – | – | –
OC1(c2cccc(F)c2)CCN(Cc2ccncc2)CC1 | – | 56 | – | – | –
CCc1cc(=O)oc2cc(OCC(=O)NCCCn3ccnc3)ccc12 | – | 37 | – | – | –
CCOC(=O)c1[nH]c(=O)[nH]c1CSc1nc(C)cc(C)n1 | – | 32 | – | – | –
O=C(Nc1ccccc1)Nc1cccc2cccnc12 | – | – | 34 | – | –
COc1ccc(C)cc1NC(=O)CSc1nc2ccccc2nc1N1CC(C)OC(C)C1 (configuration not stated) | – | 38.1 | – | – | –
O=C(NCc1ccc2c(c1)OCO2)C(=O)NCC1CCCO1 (configuration not stated) | – | – | – | – | –
CCOC(=O)CC1C(=O)NCCN1c1nc2ccc(C)cn2c(=O)c1/C=C1\SC(=S)N(C(C)CC)C1=O (configuration not stated) | · | 32 | – | 73 | ·
COc1ccc(/C=C/C(=O)O/N=C(\N)c2ccccc2)cc1OC | 52 | – | – | – | –
COC(=O)c1ccccc1NC(=O)CSc1nc2sc3c(c2c(=O)[nH]1)CCCC3 | · | · | – | – | ·
CCN(CC)CCCNC(=S)N(Cc1cccnc1)Cc1cc2cc(C)ccc2[nH]c1=O | – | · | · | · | –
CS(=O)(=O)N(Cc1ccc(Cl)cc1)c1ccc(C(=O)NCC2CCCO2)cc1 (configuration not stated) | – | – | – | – | –
Cc1csc(NC(=O)c2ccc3ccccc3n2)n1 | – | – | – | – | –
N/C(=N\OC(=O)c1ccco1)c1cccc([N+](=O)[O-])c1 | 81 | – | – | – | ?
Sc1nnc(-c2ccc(Cl)cc2)n1Cc1ccccc1 | – | 39 | – | – | –
Cc1ccc2nc(-c3ccc(Cl)c(NC(=O)c4ccc5c(c4)OCCO5)c3)oc2c1 | · | · | – | · | ·
COc1ccccc1Cn1cc(C(=O)c2ccc(C)cc2)c(=O)c2cc(F)cc(F)c21 | · | · | – | – | ·
N#Cc1c(-c2ccc(F)cc2)noc1N | 96 | – | – | – | ?
O=c1c2c(n3cnnc3n1-c1ccccc1)-c1ccccc1CC21CCCCC1 | – | – | – | – | –
Cc1ccc(CNC(=O)Cn2ccn(-c3cc(C)cc(C)c3)c(=O)c2=O)cc1 | · | · | – | – | ·
N#Cc1ccccc1COC(=O)CCN=C1NS(=O)(=O)c2ccccc21 | – | · | · | · | –
Cc1ccc2nc(Cl)c3cc(C(=O)N(C)C4CCCCC4)sc3c2c1 | · | · | – | – | ·
Cc1cccc(N2CCN(Cc3nc(-c4ccccc4Cl)oc3C)CC2)n1 | – | 40 | – | – | –
SMILES | D2 PAM-1 | D2 antag | D2 PAM-2 | D2 ag-1 | D2 ag-2
CC1=C/C(=N\OS(=O)(=O)c2ccccc2)C(C(C)C)=CC1=O | 114.3 | – | – | – | 49.0
COCCCn1c(SCC(=O)Nc2ccccc2F)nnc1-c1ccoc1C | – | – | – | – | –
COc1cc(NC(=O)NCC2CCN(Cc3ccccc3Cl)CC2)cc(OC)c1OC | – | – | – | – | –
O=C(CCNS(=O)(=O)c1ccc2c(c1)CCCC(=O)N2)Nc1cccc(Cl)c1 | · | · | · | – | ·
O=C(NC1CC2CCCC(C1)N2Cc1ccccc1)c1cccc(Cl)c1 (configuration not stated) | – | 90 | – | – | –
Cn1nc(-c2ccccn2)nc2c(=O)n(C)c(=O)nc1-2 | – | – | – | – | –
CCCn1c(N)c(C(=O)CSc2nnc(-c3c[nH]c4ccccc34)n2C2CC2)c(=O)[nH]c1=O | – | · | · | · | –
CCOC(=O)C1CCCN(Cc2ccc(-c3ccccc3)cc2)C1 (configuration not stated) | – | 58 | – | – | –
COc1cccc(NC(=S)Nc2cc(C)cc(C)n2)c1 | – | 44 | – | – | –
O=C(COCc1cc(-c2ccc3c(c2)OCO3)on1)NCc1ccc(F)cc1 | · | · | – | – | ·
COc1ccccc1CNC(=O)C(NS(=O)(=O)c1ccc2c(c1)CCN2C(C)=O)C(C)C (configuration not stated) | · | · | – | – | ·
CSc1nc(NCc2ccco2)c2ccccc2n1 | – | 31 | – | – | –
O=C(c1ccccc1)c1ccc(Cn2cc(CCCO)nn2)cc1 | – | – | – | – | –
CNc1ccc2c3c(cccc13)C(=O)N(C)C2=O | – | 71.9 | – | 127.8 | –
CC(C)Cn1cnc2c(c(-c3ccccc3)c(-c3ccccc3)n2Cc2ccco2)c1=N | – | 46 | – | – | –
Cc1c2cnn(CC(=O)NCc3ccc(F)cc3)c(=O)c2c(C)n1Cc1cccc(Cl)c1 | · | · | – | – | ·
COc1ccc(OC)c(NC(=O)CCN2CCN(c3ccccc3F)CC2)c1 | – | – | – | – | ?
O=C(NCCOc1ccccc1F)c1cccc(S(=O)(=O)N2CCN(c3ccccc3)CC2)c1 | – | 35 | – | – | –
Cn1cccc1-c1cc(C(=O)N/N=C/c2ccc([N+](=O)[O-])cc2)[nH]n1 | – | – | – | – | –
CCOC(=O)N1CCN(C(=O)CNC(=O)c2nn(-c3ccc(OC)c(Cl)c3)c(=O)c3ccccc23)CC1 | – | – | 43 | – | –
O=C(CCS(=O)(=O)c1cccc2nsnc12)N1CCN(C(=O)c2ccco2)CC1 | – | – | – | – | –
CC1=CC(C)(C(Cl)Cl)C(C)=CC1=O (configuration not stated) | – | – | 70 | – | –
O=C(Nc1cccc(S(=O)(=O)C(F)F)c1)c1ccc(S(=O)(=O)N2CCCC2)cc1 | – | 59 | – | – | –
O=C(O)CCS(=O)(=O)c1cccc2cccnc12 | – | 31 | – | – | –
COc1ccc(C(CNC(=O)c2ccc(-c3ccccc3Cl)o2)N2CCOCC2)cc1 (configuration not stated) | – | 66 | – | – | –
CCC(=O)c1ccc(OCC(=O)OC(C)C(=O)NCc2ccc3c(c2)OCO3)cc1 (configuration not stated) | – | – | – | – | –
CCCC(=O)Nc1ccc(C(=O)COC(=O)c2cc(C)oc2C)cc1 | – | 35 | – | – | –
Cc1ccc(C2CC(c3ccccc3)=NN2c2ccccc2)o1 (configuration not stated) | – | 36 | – | – | –
Cc1cccc(S(=O)Cc2ccc(C(=O)NC3CCN(Cc4ccccc4)CC3)o2)c1 (configuration not stated) | – | 44.4 | – | – | –
